Experimental data reported in PubChem BioAssay (EPA / NIEHS).
“And” between values parts separate entries of the source, which are not always exact repeats. Equal entries are not always repeated. Results filed as inconclusive are left out. A structure can be active in one record and inactive in another. The source made the active and inactive calls. How the source made its calls: active means hit-call score of the fitted dose curve at least 0.9, where 1 is the maximum; inconclusive means response in the unintended direction; inactive means score below 0.9.

These molecules were tested against rat Adrenergic, Alpha 1, Non-selective Receptor (Adra1), Adra1a (gene 29412) (UniProt P43140) (assay: NVS_GPCR_rAdra1_NonSelective: NovaScreen (NVS) G Protein-Coupled Receptor Assay for rat Adrenergic, Alpha 1, Non-selective Receptor (Adra1) (AID 2283289)).
Procedure, shortened: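 Rat forebrain membranes; radioligand displacement read by filter-based scintillation counting 1 h after dosing. Primary screen in duplicate at 25 uM; hits (e.g. ≥30% inhibition) rerun as concentration–response to 50 uM max. Fitted versus DMSO.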

rat Adrenergic, Alpha 1, Non-selective Receptor (Adra1), Adra1a (gene 29412), sequence (P43140 whole entry, looked up): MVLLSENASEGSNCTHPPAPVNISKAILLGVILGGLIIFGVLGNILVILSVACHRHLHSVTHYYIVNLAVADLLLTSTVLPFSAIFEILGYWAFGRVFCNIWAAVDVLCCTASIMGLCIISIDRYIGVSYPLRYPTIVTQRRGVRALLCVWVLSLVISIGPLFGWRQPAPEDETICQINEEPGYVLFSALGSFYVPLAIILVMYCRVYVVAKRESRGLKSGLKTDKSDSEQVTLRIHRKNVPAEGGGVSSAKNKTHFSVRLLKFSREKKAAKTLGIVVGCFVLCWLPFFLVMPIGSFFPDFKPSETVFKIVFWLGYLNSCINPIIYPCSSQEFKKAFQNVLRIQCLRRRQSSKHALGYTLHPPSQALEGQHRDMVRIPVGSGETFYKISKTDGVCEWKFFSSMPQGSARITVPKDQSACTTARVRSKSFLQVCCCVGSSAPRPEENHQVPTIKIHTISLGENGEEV

SMILES	AC50	outcome
CN(C)C(=O)NC1(c2ccccc2)CCN(CCC[C@]2(c3ccc(Cl)c(Cl)c3)CCCN(C(=O)c3ccccc3)C2)CC1	6.25 µM (active)	–
CSc1ccc(Oc2ccc(S(N)(=O)=O)cc2CN(C)C)cc1C	1.08 µM (active)	–
O=C(N[C@@H](c1ccccc1)[C@@H]1CCCCN1)c1cccc(C(F)(F)F)c1Cl	–	inactive
CCc1nc(N)nc(N)c1-c1ccc(Cl)cc1	8.12 µM (active)	–
O=C(O)c1[nH]n(-c2ccc(S(=O)(=O)O)cc2)c(=O)c1N=Nc1ccc(S(=O)(=O)O)cc1	–	inactive
NC(=Nc1ccccc1)Nc1ccccc1	–	inactive
CCN(CC)CCOc1ccc(C(=C(Cl)c2ccccc2)c2ccccc2)cc1	7.75 µM (active)	–
Cc1ccc(C(C)(C)C)c(O)c1	–	inactive

The molecules below were run against human Opioid Receptor Mu (Opiate Mu), OPRM1 (gene 4988) (UniProt P35372) (assay: NVS_GPCR_hOpiate_mu: NovaScreen (NVS) G Protein-Coupled Receptor Assay for human Opioid Receptor Mu (Opiate Mu) (AID 2283290);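 further: hits lower bound tracer signal versus DMSO meaning displacement of the ligand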).
Procedure, shortened: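 Radioligand displacement binding on membranes from CHO cells expressing the receptor, 2.5 h after dosing, filter-based scintillation counting; loss of signal vs DMSO baseline. Screened in duplicate at 25 uM, actives then run in concentration series.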

human Opioid Receptor Mu (Opiate Mu), OPRM1 (gene 4988), sequence (P35372 whole entry, looked up): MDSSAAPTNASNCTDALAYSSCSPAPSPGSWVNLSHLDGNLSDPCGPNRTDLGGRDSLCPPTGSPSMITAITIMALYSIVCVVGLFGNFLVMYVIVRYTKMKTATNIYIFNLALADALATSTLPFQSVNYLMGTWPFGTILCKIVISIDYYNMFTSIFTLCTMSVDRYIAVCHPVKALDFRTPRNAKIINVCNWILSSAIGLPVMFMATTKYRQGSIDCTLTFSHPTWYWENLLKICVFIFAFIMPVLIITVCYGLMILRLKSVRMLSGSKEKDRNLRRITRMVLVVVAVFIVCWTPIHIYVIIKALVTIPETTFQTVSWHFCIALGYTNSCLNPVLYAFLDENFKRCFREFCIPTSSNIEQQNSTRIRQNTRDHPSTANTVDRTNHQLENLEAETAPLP

SMILES	AC50	outcome
CN(C)C(=O)NC1(c2ccccc2)CCN(CCC[C@]2(c3ccc(Cl)c(Cl)c3)CCCN(C(=O)c3ccccc3)C2)CC1	3.14 µM (active)	–
S=c1[nH]c2ccccc2s1	–	inactive
CN(C)C(=O)NC1(c2ccccc2)CCN(CC[C@@]2(c3ccc(F)c(F)c3)CN(C(=O)c3ccccc3)CCO2)CC1	14.9 µM (active)	–
Oc1ccccc1O	–	inactive
CSc1ccc(Oc2ccc(S(N)(=O)=O)cc2CN(C)C)cc1C	8.3 µM (active)	–
Cc1occc(=O)c1O	–	inactive
CN(C)CCCN1c2ccccc2Sc2ccc(Cl)cc21	10.3 µM (active)	–
COc1ccc(OC(F)(F)F)cc1CN[C@H]1CCCN[C@H]1c1ccccc1	7.3 µM (active)	–
O=C(N[C@@H](c1ccccc1)[C@@H]1CCCCN1)c1cccc(C(F)(F)F)c1Cl	10.8 µM (active)	–
CCCCC(CC)COP(=O)(OCC(CC)CCCC)OCC(CC)CCCC (stereo not given)	–	inactive
Nc1nc(=S)c2[nH]cnc2[nH]1	–	inactive
CC(=O)O[C@]1(C(C)=O)CC[C@H]2[C@@H]3C=C(Cl)C4=CC(=O)[C@@H]5C[C@@H]5[C@]4(C)[C@H]3CC[C@@]21C	474 nM (active) and 612 nM (active)	inactive
CCCCCCCCCCCCCCOS(=O)(=O)O	8.03 µM (active)	–
Oc1ccc(O)cc1	15.3 µM (active)	–
COC(=O)[C@H]1[C@H]2C[C@@H]3c4[nH]c5cc(OC)ccc5c4CCN3C[C@H]2C[C@@H](OC(=O)c2cc(OC)c(OC)c(OC)c2)[C@@H]1OC	7.12 µM (active)	–

These molecules were tested against guinea pig Serotonin, 5-Hydroxytryptamine Receptor 4 (5HT4), HTR4 (gene 100135548) (UniProt O70528) (assay: NVS_GPCR_g5HT4: NovaScreen (NVS) G Protein-Coupled Receptor Assay for guinea pig Serotonin, 5-Hydroxytryptamine Receptor 4 (5HT4) (AID 2283294)).
Procedure, shortened: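 Guinea pig striatal membranes; radioligand competitive displacement, filtration and scintillation counting after 1 h. Primary screen in duplicate at 25 uM; actives then tested in concentration series; loss of binding signal fitted relative to DMSO.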

guinea pig Serotonin, 5-Hydroxytryptamine Receptor 4 (5HT4), HTR4 (gene 100135548), sequence (O70528 whole entry, looked up): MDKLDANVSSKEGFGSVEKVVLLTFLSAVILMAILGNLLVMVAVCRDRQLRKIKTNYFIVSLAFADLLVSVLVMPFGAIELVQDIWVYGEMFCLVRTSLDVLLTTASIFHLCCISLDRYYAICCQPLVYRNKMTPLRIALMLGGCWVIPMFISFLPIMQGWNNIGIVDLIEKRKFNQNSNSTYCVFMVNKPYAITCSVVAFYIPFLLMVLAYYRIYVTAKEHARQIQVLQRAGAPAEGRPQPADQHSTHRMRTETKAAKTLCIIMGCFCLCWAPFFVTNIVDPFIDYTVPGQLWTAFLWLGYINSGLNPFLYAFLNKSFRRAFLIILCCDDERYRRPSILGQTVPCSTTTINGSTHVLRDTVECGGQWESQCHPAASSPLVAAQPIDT

SMILES	AC50	outcome
CSc1ccc(Oc2ccc(S(N)(=O)=O)cc2CN(C)C)cc1C	0.621 µM (active)	–
CN(C)CCCN1c2ccccc2Sc2ccc(Cl)cc21	15.3 µM (active)	–
COc1ccc(OC(F)(F)F)cc1CN[C@H]1CCCN[C@H]1c1ccccc1	12.2 µM (active)	–
CN(C)CCCN(C)CCCN(C)C	–	inactive
CC(=O)CC(c1ccccc1)c1c(O)c2ccccc2oc1=O (stereo not given)	–	inactive
CCc1nc(N)nc(N)c1-c1ccc(Cl)cc1	4.48 µM (active)	–
O=C(O)c1[nH]n(-c2ccc(S(=O)(=O)O)cc2)c(=O)c1N=Nc1ccc(S(=O)(=O)O)cc1	15.9 µM (active)	–
CC(C)COC(=O)CCCCC(=O)OCC(C)C	–	inactive
CC(C)c1cccc(C(C)C)c1	–	inactive
COC(=O)[C@H]1[C@H]2C[C@@H]3c4[nH]c5cc(OC)ccc5c4CCN3C[C@H]2C[C@@H](OC(=O)c2cc(OC)c(OC)c(OC)c2)[C@@H]1OC	5.67 µM (active)	–
CCN(CC)CCOc1ccc(C(=C(Cl)c2ccccc2)c2ccccc2)cc1	11.4 µM (active)	–

These molecules were tested against rat Serotonin, 5-Hydroxytryptamine Receptor (5HT), Non-Selective Binding, Htr1a (gene 24473) (UniProt P19327) (assay: NVS_GPCR_r5HT_NonSelective: NovaScreen (NVS) G Protein-Coupled Receptor Assay for rat Serotonin, 5-Hydroxytryptamine Receptor (5HT), Non-Selective Binding (AID 2283295)).
Procedure, shortened: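 Radioligand displacement on rat cortical membranes, 1 h incubation, filter-based scintillation counting. Primary duplicates at 25 uM, actives retested in concentration series; loss of signal fitted against DMSO as baseline.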

rat Serotonin, 5-Hydroxytryptamine Receptor (5HT), Non-Selective Binding, Htr1a (gene 24473), sequence (P19327 whole entry, looked up): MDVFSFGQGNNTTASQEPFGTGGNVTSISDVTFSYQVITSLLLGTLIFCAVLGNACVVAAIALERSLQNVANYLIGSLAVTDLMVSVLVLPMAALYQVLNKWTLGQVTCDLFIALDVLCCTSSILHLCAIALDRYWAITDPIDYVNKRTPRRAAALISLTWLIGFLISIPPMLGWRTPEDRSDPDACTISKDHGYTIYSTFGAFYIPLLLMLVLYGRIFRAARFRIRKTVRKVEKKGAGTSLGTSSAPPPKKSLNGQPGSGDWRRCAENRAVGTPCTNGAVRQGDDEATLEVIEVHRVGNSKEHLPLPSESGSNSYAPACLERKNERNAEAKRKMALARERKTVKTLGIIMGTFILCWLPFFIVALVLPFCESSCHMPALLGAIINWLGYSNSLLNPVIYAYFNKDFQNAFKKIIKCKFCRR

SMILES	outcome	AC50
CN(C)C(=O)NC1(c2ccccc2)CCN(CCC[C@]2(c3ccc(Cl)c(Cl)c3)CCCN(C(=O)c3ccccc3)C2)CC1	inactive	–
CN(C)C(=O)NC1(c2ccccc2)CCN(CC[C@@]2(c3ccc(F)c(F)c3)CN(C(=O)c3ccccc3)CCO2)CC1	–	5.72 µM (active)
CSc1ccc(Oc2ccc(S(N)(=O)=O)cc2CN(C)C)cc1C	–	13.5 µM (active)
CN(C)CCCN1c2ccccc2Sc2ccc(Cl)cc21	–	0.331 µM (active)
COc1ccc(OC(F)(F)F)cc1CN[C@H]1CCCN[C@H]1c1ccccc1	–	12.1 µM (active)
O=C(N[C@@H](c1ccccc1)[C@@H]1CCCCN1)c1cccc(C(F)(F)F)c1Cl	–	2.1 µM (active)
CCCCc1nc2cccnc2n1Cc1ccc(-c2ccccc2-c2nnn[nH]2)cc1	inactive	–
Cc1cc(SC2=C(O)C[C@@](CCc3ccc(N)cc3)(C(C)C)OC2=O)c(C(C)(C)C)cc1CO	inactive	–
CCc1nc(N)nc(N)c1-c1ccc(Cl)cc1	–	11.6 µM (active)
CCN(CC)CCOc1ccc(C(=C(Cl)c2ccccc2)c2ccccc2)cc1	–	21 µM (active)
